Laboratory results as given in PubChem BioAssay AID485358 (National Center for Advancing Translational Sciences (NCATS), 2010).
In all, about 340,000 compounds went through this assay and about 1,800 (0.53%) were called active.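 Rule for the calls: active = activation over 3 SD above normal in the single-dose calcium agonist read (cut at about 30% in these data); inactive = the rest.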 Shown is part of a subset that was picked to be rich in actives.

These compounds were tested against D(2) dopamine receptor (Homo sapiens) (UniProt P14416) (assay: HTS Assay for Allosteric Agonists of the Human D2 Dopamine Receptor: Primary Screen for Agonists). Conditions: HEK293 T-REx D2 cells, calcium flux agonist mode; at 2 µM; hits give high values.
Sequence of D(2) dopamine receptor (Homo sapiens) (P14416 whole entry, looked up): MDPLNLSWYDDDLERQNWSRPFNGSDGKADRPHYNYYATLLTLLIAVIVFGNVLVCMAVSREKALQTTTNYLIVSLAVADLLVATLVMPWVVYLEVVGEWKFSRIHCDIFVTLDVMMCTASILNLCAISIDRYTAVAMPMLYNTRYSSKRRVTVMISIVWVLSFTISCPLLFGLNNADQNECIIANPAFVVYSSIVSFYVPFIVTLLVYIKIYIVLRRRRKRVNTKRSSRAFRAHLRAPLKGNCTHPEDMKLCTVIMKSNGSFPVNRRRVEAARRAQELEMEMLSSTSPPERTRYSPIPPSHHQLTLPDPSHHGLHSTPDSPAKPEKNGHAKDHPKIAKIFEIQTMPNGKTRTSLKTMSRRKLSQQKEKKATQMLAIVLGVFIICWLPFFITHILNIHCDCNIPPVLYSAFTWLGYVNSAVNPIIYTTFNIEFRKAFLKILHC
Outline: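 In this primary screen, compounds producing a positive calcium signal within 180 s of addition to tetracycline-induced, force-coupled HEK293 Trex D2 cells are flagged; cells are dye-loaded with a no-wash calcium kit beforehand.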
Note: 0% is about no effect.

SMILES | activation
O=C(CC1NCCc2ccccc21)Nc1cccc(Cl)c1 (centres undefined) | 35.2% (active)
CCn1cc(C(=O)N2CCN(C3CCCCC3)CC2)c2cc(OC)c(OC)cc2c1=O | 0.186% (inactive)
COc1ccc(N2CCN(Cc3cc(=O)oc4ccc5ccccc5c34)CC2)cc1 | 48.7% (active)
COc1cc(OC)c(OC)cc1/C=C/c1nc2ccccc2c(=O)n1-c1ccc(Br)c(C)c1 | 1.46% (inactive)
O=C(c1ccco1)N1CCN(C(=S)Nc2cc(F)cc(F)c2)CC1 | 0.216% (inactive)
COc1cc(NC(=O)c2nc3ccccc3nc2C)cc(OC)c1OC | 0.0893% (inactive)
O=C(c1c(Cl)cccc1Cl)N1CCN(c2cccc3[nH]ccc23)CC1 | 41.5% (active)
CCN1CCN(CCCNC(=O)c2ccc3c(c2)sc2nc(-c4ccc(OC)cc4)cn23)CC1 | 1.86% (inactive)
COc1ccc(-c2cn3nc(N4CCC(C(=O)Nc5cccc(C)c5C)CC4)sc3n2)cc1 | 1.52% (inactive)
Cc1ccc(F)cc1NC(=O)N1CCCN(c2ccc(C(F)(F)F)cn2)CC1 | 0.948% (inactive)
Cc1ccc(C)c(CN2C(=O)c3ccccc3S(=O)c3ccc(C(=O)N4CCOCC4)cc32)c1 (centres undefined) | 0.908% (inactive)
CCCCOc1ccc(CN2C(=O)C(=O)c3cc(Br)cc(C)c32)cc1OC | -0.896% (inactive)
CC(=O)N1CCCc2cc(S(=O)(=O)Nc3ccc(Cl)cc3F)ccc21 | 0.983% (inactive)
COc1ccccc1NC(=O)CCN1CCN(c2ccc(Cl)cc2)CC1 | -0.695% (inactive)
Cc1ccc2[nH]c(=O)c(CN3CCCCC3)c(-c3ccccc3)c2c1 | 16.6% (inactive)
O=C(NCc1ccc(F)cc1)c1ccc(Cn2c(SCc3ccc(F)cc3)nc3cccnc32)cc1 | 1.06% (inactive)
COc1ccc(CNC(=O)CS(=O)Cc2nc(-c3cccc(C)c3)oc2C)cc1 (centres undefined) | -0.737% (inactive)
COc1ccccc1CNC(=O)CCn1c(=O)c2ccccc2n(CC(=O)Nc2ccc(Br)cc2F)c1=O | -0.617% (inactive)
O=C(CN1CCN(c2ccccn2)CC1)Nc1ccc(Br)cc1 | 43.9% (active)
COc1cccc(OCc2cc(C(=O)N3CCN(C(=O)c4ccco4)CC3)no2)c1 | -0.444% (inactive)
COc1cccc(NC(=O)N(Cc2cn(C)c3ccccc23)C2CCCCCC2)c1 | 0.628% (inactive)
CCn1cc(C(=O)NCc2ccc3c(c2)OCO3)c2cc(OC)c(OC)cc2c1=O | -0.995% (inactive)
Cn1c(=O)c(=O)n(C)c2cc(S(=O)(=O)NCCN3CCN(c4ccccc4F)CC3)ccc21 | 67.4% (active)
Cc1cc(=O)oc2cc(OCCC[n+]3ccccc3)ccc12 | 0.774% (inactive)
COc1ccc(OCCCn2cccc2/C=C2/C(=N)N3OC(C)=CC3=NC2=O)cc1 | -1.02% (inactive)
Cc1ccc(CSc2nc3ccsc3c(=O)n2CCC(C)C)cc1 | 0.237% (inactive)
Cc1n[nH]c(C)c1S(=O)(=O)N1CCCC(C(=O)NCC2COc3ccccc3O2)C1 (centres undefined) | 57.1% (active)

SMILES | activation
COc1ccc2c(CN3CCN(S(=O)(=O)c4cccs4)CC3)cc(=O)oc2c1 | 1.59% (inactive)
COc1ccccc1CN1CCC(CNC(=O)c2cnn(-c3ccccc3Cl)c2C2CCN(C(=O)OC(C)(C)C)CC2)CC1 | 3.36% (inactive)
O=C(CNS(=O)(=O)c1ccccc1)N1CCN(C(=O)c2ccco2)CC1 | 0.7% (inactive)
O=C(c1ccco1)N1CCN(CCOc2ccccc2)CC1 | 74.5% (active)
O=C(NC1CCCCC1)c1ccc2c(=O)n(CC3CCCO3)c(=O)[nH]c2c1 (centres undefined) | 31.5% (active)
CCOc1cc2[nH]c(=S)n(CCN3CCCCC3C)c(=O)c2cc1OCC (centres undefined) | 30.2% (active)
CN(C)c1ccc(C=C2C(=O)OC3(CCCC3)OC2=O)cc1 | -0.32% (inactive)
O=C(c1ccc(Br)o1)N1CCN(CCOc2ccccc2)CC1 | 67.9% (active)
COc1cccc(CNC(=O)c2cc(=O)[nH]c3ccc(S(=O)(=O)N4CCCCC4)cc23)c1 | 0.436% (inactive)
COc1ccccc1-c1cc2nc(C)c(CCC(=O)O)c(C)n2n1 | 0.732% (inactive)
CCOC(=O)C1CCCN(C(=O)c2ccc3c(c2)sc2nc(-c4ccc(CC)cc4)cn23)C1 (centres undefined) | 4.91% (inactive)
O=C(Cn1cc(SCc2ccccc2)c2ccccc21)N1CCCCC1 | 0.397% (inactive)
COc1ccc(CNC(=O)CCc2c(C)nn(-c3ccc(N4CCCC4)nn3)c2C)cc1 | -0.779% (inactive)
COc1ccccc1NC(=O)C(=O)c1cc(C)n(-c2ccccc2F)c1C | -1.58% (inactive)
CC1CCN(c2c(NCc3ccc(C(=O)NCc4ccccc4)cc3)c(=O)c2=O)CC1 | -1.43% (inactive)
O=C(CSc1n[nH]c(=O)n1-c1ccccc1)Nc1ccccc1C(F)(F)F | 0.222% (inactive)
CC(C(=O)O)N1C(=O)c2cccc3cccc1c23 (centres undefined) | 0.197% (inactive)
COc1cc(C(CC(=O)NCCC(C)C)N2Cc3ccccc3C2=O)cc(OC)c1OC (centres undefined) | 2.01% (inactive)
O=C(NCCc1ccc(Cl)cc1)c1ccc2c(c1)N(Cc1ccc(F)cc1)C(=O)CS2 | -0.585% (inactive)
CCn1cc(C(=O)N2CCN(Cc3ccc4c(c3)OCO4)CC2)c2cc(OC)c(OC)cc2c1=O | 51.1% (active)
COc1ccc(C(=O)N[C@H](C(=O)NCc2ccccc2)C(C)C)cc1 | -0.577% (inactive)
COc1ccccc1OCC(=O)Nc1nnc2n1CCS2 | -1.11% (inactive)
Cc1cc(C)n2nc(C(=O)Oc3ccc4c(c3)OCO4)nc2n1 | -0.808% (inactive)
O=C1N(Cc2ccccc2)c2ccc(Cl)cc2C1(O)c1c[nH]c2ccccc12 (centres undefined) | 0.529% (inactive)
CCc1ccc2oc(-c3ccc(NC(=O)c4cc5ccccc5o4)cc3)nc2c1 | 0.271% (inactive)
CCc1ccc2oc(-c3ccc(C)c(NC(=O)/C=C/c4ccco4)c3)nc2c1 | 0.62% (inactive)
Cc1cc(C)cc(NC(=O)CSc2nc3nccnc3c(=O)n2CCc2c[nH]c3ccccc23)c1 | 0.038% (inactive)
